Measured values taken from PubChem BioAssay (NCI).
The panel holds about 83,000 compounds, 20% with a hit somewhere; the sample as a whole holds those more often.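 Results are percent growth after 48 hours of single-concentration exposure. 100 means growth as in untreated cells, lower positive values show inhibition; negative values down to -100 show cell death.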 A number with no mark means an inactive call. Activity calls are given as the source filed them. The calls were made as follows: active = growth percent below 10; inactive = the rest.

Experiments:
Test in all cases: NCI-60 one-dose screen, 48 h (100 = growth as untreated, 0 = no growth, -100 = all killed)
MDA-MB-435 melanoma = details: 10 µM unless noted
SW-620 colon = details: 10 µM unless noted
MCF7 breast = details: 10 µM
HCT-116 colon = details: 10 µM unless noted
HCC-2998 colon = details: 10 µM unless noted
KM12 colon = details: 10 µM unless noted
BT-549 breast = details: 10 µM unless noted

| SMILES | growth (MDA-MB-435 melanoma) | growth (SW-620 colon) | growth (MCF7 breast) | growth (HCT-116 colon) | growth (HCC-2998 colon) | growth (KM12 colon) | growth (BT-549 breast) |
| --- | --- | --- | --- | --- | --- | --- | --- |
| O=c1c2cc(F)ccc2sc2c(NCCCNCCO)nc3ccc(Cl)cc3c12 | 40.1% | -38.8% (active) | 31% | -18.5% (active) | 60.7% | 44% | – |
| O=c1oc2ccc(I)cc2c(=O)n1-c1ccc(Br)cc1F | -3.14% (active) | 8.98% (active) | 1.77% (active) | 0.474% (active) | 16.2% | -4.63% (active) | – |
| O=c1oc2ccc(Br)cc2c(=O)n1-c1ccc(Cl)cc1F | -8.83% (active) | 9.75% (active) | 3.69% (active) | 1.83% (active) | 22.7% | -14.7% (active) | – |
| O=C(NC1CCN(Cc2ccccc2)CC1)c1cc(C(=O)NC2CCN(Cc3ccccc3)CC2)cc(C(=O)NC2CCN(Cc3ccccc3)CC2)c1 | 70.4% | – | 57.3% | 66.1% | – | 90.8% | 70.5% |
| COc1ccc(C(O)(CCC(C)C)C(CN2CCOCC2)c2ccc(Cl)cc2)cc1 (stereo not given) | – | 28.5% | 55.6% | 26.6% | 64.6% | 48% | 62.2% |
| Cc1nc2ccccc2c(/C=C/c2ccccc2)c1C(=O)/C=C/c1ccc(Cl)cc1 | -9.81% (active) | 3.99% (active) | 14.2% | -5.14% (active) | 12.4% | 21.4% | – |
| CNC(=O)c1cc(Oc2ccc(CC(=O)Nc3cc(C(C)(C)C)cn3C)cc2)ccn1 | 66.2% | – | 50.1% | 54.3% | – | 86.3% | 63.9% |
| COc1ccc(/C=C2\SC(=Nc3ccccc3)NC2=O)cc1 | – | -74.2% (active) | -85% (active) | -82.2% (active) | -87.5% (active) | -89.6% (active) | -72.2% (active) |
| O=C(Nc1ccc(F)cc1F)c1cc(Cl)ccc1O | 4.56% (active) | 14.5% | 3.22% (active) | 8.39% (active) | 23.1% | 5.33% (active) | – |
| Clc1ccc(COc2ccc(Nc3ncnc4onc(-c5ccccc5)c34)cc2)cc1 | 73.1% | – | 75.9% | 72.1% | 106% | 88.9% | 89.1% |
| O=c1oc2ccc(-c3ccc(F)cc3F)cc2c(=O)n1-c1ccc(Cl)c(C(F)(F)F)c1 | 7.88% (active) | 14.6% | 7.27% (active) | 6.47% (active) | 25.6% | 3.84% (active) | – |
| O=C(N/N=C/c1ccccc1Cl)C(=O)Nc1cccc(C(F)(F)F)c1 | 98.4% | – | 97.3% | 92.1% | – | 103% | 112% |
| O=C(Nc1ccc(I)cc1F)c1cc(Br)ccc1O | -3.54% (active) | 7.36% (active) | 2.45% (active) | -8.63% (active) | 14.6% | -7% (active) | – |
| O=c1oc2ccc(F)cc2c(=O)n1-c1ccc(I)cc1F | -1.4% (active) | 11% | 1.73% (active) | 7.36% (active) | 14.6% | -0.975% (active) | – |
| O=C(Nc1ccc(Cl)cc1F)c1cc(Br)ccc1O | 0.322% (active) | 11.4% | 4% (active) | 5.79% (active) | 16.7% | 0.131% (active) | – |
| COc1ccc(OC)c(NC(=O)/C(C#N)=C/c2ccco2)c1 | 98.8% | – | 47.9% | 95.1% | – | 95.5% | 84.5% |

| SMILES | growth (MDA-MB-435 melanoma) | growth (SW-620 colon) | growth (MCF7 breast) | growth (HCT-116 colon) | growth (HCC-2998 colon) | growth (KM12 colon) | growth (BT-549 breast) |
| --- | --- | --- | --- | --- | --- | --- | --- |
| CC(=O)SC1CC(=O)C=C2CCC3C4CCC(=O)OC4(C)CCC3C21C (stereo not given) | – | – | 97% | 102% | 99.3% | 104% | 92.4% |
| O=c1oc2ccc(F)cc2c(=O)n1-c1ccc(Br)cc1F | 0.521% (active) | 10.2% | -3.48% (active) | 2.22% (active) | 13.4% | 0.328% (active) | – |
| O=C(CN1C(=O)/C(=C\c2ccc(Cl)cc2)SC1=S)Nc1ncc(Cc2ccc(Cl)cc2)s1 | 110% | – | 94.8% | 107% | – | 101% | 113% |
| COc1ccc2oc(=O)cc(Cn3cc(Cn4cnc5c4c(=O)n(C)c(=O)n5C)nn3)c2c1 | 108% | – | 92.1% | 102% | – | 105% | 105% |
| O=C(Nc1ccc(I)cc1F)c1cc(Cl)ccc1O | -2.93% (active) | 8.71% (active) | 1.52% (active) | -29.5% (active) | 17.6% | -10.9% (active) | – |
| O=C1c2cc(Br)ccc2Oc2cc([N+](=O)[O-])ccc2N1c1ccc(I)cc1F | 102% | 94.2% | 97.1% | 87.5% | 102% | 100% | – |
| COc1ccc(-n2c(C(O)c3ccccc3)n[nH]c2=S)cc1 (stereo not given) | – | 105% | 93.7% | 96.3% | 106% | 101% | 110% |
| O=c1oc2ccc(Cl)cc2c(=O)n1-c1ccc(I)cc1F | -6.3% (active) | 7.19% (active) | 3.96% (active) | 2% (active) | 16.2% | -18.3% (active) | – |
| O=C(CCc1nnc2sc(Cc3ccccc3Cl)nn12)c1nc2ncccc2[nH]1 | 102% | 88.4% | 80% | 84% | 87.7% | 97.1% | – |
| O=C1c2ccccc2C(=O)c2c1ccc1[nH]c(CCl)nc21 | 28.6% | -23.7% (active) | 6.47% (active) | -6.49% (active) | 65.5% | 22.9% | – |
| O=C(c1ccccc1)N(CCc1ccc(Cl)cc1)C(=S)N(C(=O)c1ccccc1)c1ccccc1 | 96.8% | 80.3% | 35.7% | 69.6% | 105% | 56.5% | – |
| O=C(c1ccccc1)N(C(=S)NCCc1ccc(Cl)cc1)c1ccccc1 | 84% | 76.9% | 38.6% | 62.2% | 101% | 52.3% | – |
| O=c1oc2ccc(F)cc2c(=O)n1-c1ccc(F)cc1F | 11.7% | 31.7% | 24.8% | 24.4% | 22.8% | 12.6% | – |
| O=C1c2cc(Cl)ccc2Oc2cc([N+](=O)[O-])ccc2N1c1ccc(F)cc1F | 93.4% | 85.9% | 86.6% | 79.7% | 115% | 94.6% | – |
| O=c1oc2ccc(F)cc2c(=O)n1-c1ccc(Cl)cc1F | 1.54% (active) | 11.3% | 2.65% (active) | 3.98% (active) | 9.7% (active) | 2.07% (active) | – |
| O=C(Nc1ccc(F)cc1F)c1cc(I)ccc1O | 5.35% (active) | 14.5% | 5.52% (active) | 6.45% (active) | 24.4% | 6.2% (active) | – |
